# Experimental data as given in the supplement of paper PMC13380429.
# Tests used:
# [1] = tested on: Vero E6 infected with SARS-CoV-2; experiment: morphology score (similarity to uninfected cells); higher = more like uninfected cells; settings: 24 h
# [2] = tested on: Vero E6 infected with SARS-CoV-2; experiment: SARS-CoV-2 infection rate relative to infected DMSO; higher = more infection, active = 60 or less; settings: 24 h
structure (smiles),measurement,setting,value
CC(C)(C)c1cc(C(C)(C)C)c(NC(=O)c2c[nH]c3ccccc3c2=O)cc1O [ivacaftor] (10 µM),morphology score,[1],0.363
same,SARS-CoV-2 infection rate,[2],93% (inactive)
C[C@@H]([C@H](O)c1ccc(O)cc1)N1CCC(Cc2ccccc2)CC1 (racemic) [ifenprodil] (10 µM),morphology score,[1],0.0632
same,SARS-CoV-2 infection rate,[2],100% (inactive)
Fc1ccc2nc(CCC#Cc3ccccn3)cn2c1 [dipraglurant] (10 µM),morphology score,[1],0.0385
same,SARS-CoV-2 infection rate,[2],103% (inactive)
CNS(=O)(=O)Nc1nccc(Cc2c(C)c3ccc(Oc4ncccn4)cc3oc2=O)c1F (0.833333 µM),morphology score,[1],-0.0748
same,SARS-CoV-2 infection rate,[2],113% (inactive)
C[C@@H](O)[C@H](N)C(=O)N1CCC[C@H]1C(=O)N1CCC[C@H]1C(=O)N[C@H](C(N)=O)[C@@H](C)O [rapastinel] (10 µM),morphology score,[1],-0.00969
same,SARS-CoV-2 infection rate,[2],94% (inactive)
Cc1cncc(CN2CCC(=C3c4ccc(Cl)cc4CCc4cccnc43)CC2)c1 [rupatadine] (10 µM),morphology score,[1],-0.0273
same,SARS-CoV-2 infection rate,[2],108% (inactive)
C[C@@H]1CN(CC(=O)Nc2ccc3c(c2)Cc2cccc(-c4cc(=O)cc(N5CCOCC5)o4)c2S3)C[C@H](C)O1 (10 µM),morphology score,[1],0.618
same,SARS-CoV-2 infection rate,[2],60% (active)
CC(N)CCCC(C)(C)O (stereo not given) [heptaminol] (10 µM),morphology score,[1],-0.15
same,SARS-CoV-2 infection rate,[2],111% (inactive)
CC(C)C(=O)OC[C@H]1O[C@@H](n2ccc(N)nc2=O)[C@](C)(F)[C@@H]1OC(=O)C(C)C [mericitabine] (10 µM),morphology score,[1],0.0222
same,SARS-CoV-2 infection rate,[2],102% (inactive)
OCCCNc1ccccc1 [3-anilinopropan-1-ol] (10 µM),morphology score,[1],-0.164
same,SARS-CoV-2 infection rate,[2],110% (inactive)
C[C@H]1[C@H](NC(=O)/C(=N\OC(C)(C)C(=O)O)c2csc(N)n2)C(=O)N1S(=O)(=O)O [aztreonam] (10 µM),morphology score,[1],-0.0447
same,SARS-CoV-2 infection rate,[2],94% (inactive)
CC(=O)Nc1ccc(S(=O)(=O)Nc2ccc([N+](=O)[O-])cc2)cc1 [sulfanitran] (10 µM),morphology score,[1],-0.126
same,SARS-CoV-2 infection rate,[2],108% (inactive)
Cc1cc2c(OCC(CNC(C)(C)C)OC(=O)c3ccccc3)cccc2[nH]1 (stereo not given) [bopindolol] (10 µM),morphology score,[1],0.12
same,SARS-CoV-2 infection rate,[2],110% (inactive)
C[C@@H](O)[C@H]1C(=O)N2C(C(=O)[O-])=C(SC3Cn4cnc[n+]4C3)[C@H](C)[C@H]12 (stereo not given in full) [biapenem] (10 µM),morphology score,[1],-0.0332
same,SARS-CoV-2 infection rate,[2],99.5% (inactive)
CN(C)[C@@H]1CCc2[nH]c3ccc(NC(=O)c4ccc(F)cc4)cc3c2C1 (10 µM),morphology score,[1],0.438
same,SARS-CoV-2 infection rate,[2],70.5% (inactive)
O=C(Nc1cccc(C(F)(F)F)c1)Nc1cc(S(=O)(=O)NC2CC2)ccc1-c1ccsc1 (10 µM),morphology score,[1],0.196
same,SARS-CoV-2 infection rate,[2],102% (inactive)
CC(C)[C@]12O[C@H]1[C@@H]1O[C@]13[C@]1(O[C@H]1C[C@H]1C4=C(CC[C@@]13C)C(=O)OC4)[C@@H]2O [triptolide] (10 µM),morphology score,[1],0.381
same,SARS-CoV-2 infection rate,[2],89% (inactive)
Cc1ccc(C(=O)Nc2ccc(S(=O)(=O)O)c3cc(S(=O)(=O)O)cc(S(=O)(=O)O)c23)cc1NC(=O)c1cccc(NC(=O)Nc2cccc(C(=O)Nc3cc(C(=O)Nc4ccc(S(=O)(=O)O)c5cc(S(=O)(=O)O)cc(S(=O)(=O)O)c45)ccc3C)c2)c1 [suramin] (10 µM),morphology score,[1],0.13
same,SARS-CoV-2 infection rate,[2],101% (inactive)
O=C(Nc1ccc([N+](=O)[O-])cc1O)Nc1ccccc1Br (0.833333 µM),morphology score,[1],0.0726
same,SARS-CoV-2 infection rate,[2],103% (inactive)
CCOc1cn(-c2ccc(F)cc2C)nc1C(=O)Nc1ccc(Oc2ccnc3cc(OC)c(OC)cc23)c(F)c1 (10 µM),morphology score,[1],0.685
same,SARS-CoV-2 infection rate,[2],110% (inactive)
Nc1nc2ccc(OC(F)(F)F)cc2s1 [riluzole] (10 µM),morphology score,[1],0.188
same,SARS-CoV-2 infection rate,[2],105% (inactive)
CN(C)CCOC(=O)C(c1ccccc1)C1(O)CCCC1 (stereo not given) [cyclopentolate] (10 µM),morphology score,[1],0.178
same,SARS-CoV-2 infection rate,[2],93% (inactive)
OC(c1cc(C(F)(F)F)nc2c(C(F)(F)F)cccc12)C1CCCCN1 (stereo not given) [mefloquine] (0.833333 µM),morphology score,[1],-0.113
same,SARS-CoV-2 infection rate,[2],112% (inactive)
CCOC(=O)c1ncc2[nH]c3ccc(OCc4ccccc4)cc3c2c1COC (10 µM),morphology score,[1],-0.0675
same,SARS-CoV-2 infection rate,[2],97.5% (inactive)
NCCc1c[nH]c2ccc(C(N)=O)cc12 [5-carboxamidotryptamine] (10 µM),morphology score,[1],0.0259
same,SARS-CoV-2 infection rate,[2],103% (inactive)
CCOC(=O)c1c(C)[nH]c2ccc3c(c12)CN1CCc2cc(OC)ccc2C1O3 (stereo not given) (10 µM),morphology score,[1],0.729
same,SARS-CoV-2 infection rate,[2],28.5% (active)
S=C(NCCc1ccccn1)Nc1ccc(Br)cn1 [trovirdine] (10 µM),morphology score,[1],0.00939
same,SARS-CoV-2 infection rate,[2],110% (inactive)
CCc1nc(-c2cccc(C)c2)c(-c2ccnc(NC(=O)c3ccccc3)c2)s1 (10 µM),morphology score,[1],0.171
same,SARS-CoV-2 infection rate,[2],104% (inactive)
C[C@]12CC[C@H](O)CC1=CC[C@@H]1[C@@H]2CC[C@]2(C)C(n3cnc4ccccc43)=CC[C@@H]12 [galeterone] (0.833333 µM),morphology score,[1],-0.052
same,SARS-CoV-2 infection rate,[2],113% (inactive)
COc1cc2c(cc1F)C(c1ccccc1Cl)=Nc1c(n[nH]c1C)N2 (10 µM),morphology score,[1],-0.191
same,SARS-CoV-2 infection rate,[2],104% (inactive)
COc1cccc(OC)c1-c1cc(C(=O)N[C@@H](CC(C)C)C(=O)O)nn1-c1ccnc2cc(Cl)ccc12 (10 µM),morphology score,[1],-0.0246
same,SARS-CoV-2 infection rate,[2],114% (inactive)
COc1ccc(-c2oc3c(CC=C(C)C)c(O[C@@H]4O[C@H](CO)[C@@H](O)[C@H](O)[C@H]4O)cc(O)c3c(=O)c2O[C@@H]2O[C@@H](C)[C@H](O)[C@@H](O)[C@H]2O)cc1 [icariin] (10 µM),morphology score,[1],0.141
same,SARS-CoV-2 infection rate,[2],106% (inactive)
C[C@@H](O[C@H]1OCCN(Cc2nn[nH]c2CN(C)C)[C@H]1c1ccc(F)cc1)c1cc(C(F)(F)F)cc(C(F)(F)F)c1 (10 µM),morphology score,[1],0.43
same,SARS-CoV-2 infection rate,[2],58% (active)
O=C(O)c1ccc(N2N=C(Cc3ccccc3)/C(=C\c3ccc(-c4ccccc4F)o3)C2=O)cc1 (10 µM),morphology score,[1],-0.0825
same,SARS-CoV-2 infection rate,[2],115% (inactive)
O=C1c2ccccc2C(=O)c2ccccc21 [anthraquinone] (10 µM),morphology score,[1],0.166
same,SARS-CoV-2 infection rate,[2],103% (inactive)
Cc1ccc(NC(=O)C2(c3ccc4c(c3)OC(F)(F)O4)CC2)nc1-c1cccc(C(=O)O)c1 [lumacaftor] (10 µM),morphology score,[1],0.0696
same,SARS-CoV-2 infection rate,[2],114% (inactive)
CC(C)N1CCN(c2ccc(OCC3COC(Cn4cncn4)(c4ccc(Cl)cc4Cl)O3)cc2)CC1 (stereo not given) [terconazole] (0.833333 µM),morphology score,[1],-0.0821
same,SARS-CoV-2 infection rate,[2],106% (inactive)
Cn1cc(-c2ccc3ncc(Cc4ccc5ncccc5c4)n3n2)cn1 (10 µM),morphology score,[1],0.442
same,SARS-CoV-2 infection rate,[2],83% (inactive)
COc1cc2c(c(OC)c1OC)-c1ccc(OC)c(=O)cc1[C@@H](NC(C)=O)CC2 [colchicine] (10 µM),morphology score,[1],-0.0542
same,SARS-CoV-2 infection rate,[2],96% (inactive)
CCCC[C@H](NC(C)=O)C(=O)N[C@H]1CC(=O)NCCCC[C@@H](C(=O)O)NC(=O)[C@H](Cc2c[nH]c3ccccc23)NC(=O)[C@H](CCCNC(=N)N)NC(=O)[C@@H](Cc2ccccc2)NC(=O)[C@H](Cc2c[nH]cn2)NC1=O [bremelanotide] (10 µM),morphology score,[1],0.067
same,SARS-CoV-2 infection rate,[2],96.5% (inactive)
Cc1ccc2c(Br)cc(Br)c(OC(=O)c3ccccc3)c2n1 [broxaldine] (0.833333 µM),morphology score,[1],0.246
same,SARS-CoV-2 infection rate,[2],103% (inactive)
O=c1[nH]c2cc(C(F)(F)F)c(N3CCOCC3)cc2n(CP(=O)(O)O)c1=O (10 µM),morphology score,[1],0.119
same,SARS-CoV-2 infection rate,[2],99% (inactive)
O=C1CNC(=O)CN1 [piperazinedione] (0.833333 µM),morphology score,[1],0.0804
same,SARS-CoV-2 infection rate,[2],106% (inactive)
O=C(Nc1ccccc1-c1cn2c(CN3CCNCC3)csc2n1)c1cnc2ccccc2n1 (0.833333 µM),morphology score,[1],0.075
same,SARS-CoV-2 infection rate,[2],114% (inactive)
CCn1c(=O)/c(=C2\Sc3ccccc3N2C)s/c1=C\c1cccc[n+]1CC (10 µM),morphology score,[1],0.136
same,SARS-CoV-2 infection rate,[2],106% (inactive)
CS[C@H]1SC[C@H]2C(=O)N(C)[C@@H](C(C)C)C(=O)OC[C@@H](NC(=O)c3cnc4ccccc4n3)C(=O)N[C@@H](C)C(=O)N(C)[C@@H]1C(=O)N(C)[C@@H](C(C)C)C(=O)OC[C@@H](NC(=O)c1cnc3ccccc3n1)C(=O)N[C@@H](C)C(=O)N2C [echinomycin] (0.833333 µM),morphology score,[1],-0.0512
same,SARS-CoV-2 infection rate,[2],96% (inactive)
COC(=O)c1cc(OC)c2c(c1-c1c(C(=O)OC)cc(OC)c3c1OCO3)OCO2 [bifendate] (10 µM),morphology score,[1],0.0714
same,SARS-CoV-2 infection rate,[2],108% (inactive)
Oc1ccc2c3c1O[C@H]1c4c(c5ccccc5n4Cc4ccccc4)C[C@@]4(O)[C@@H](C2)N(CC2CC2)CC[C@]314 [N-benzylnaltrindole] (0.833333 µM),morphology score,[1],0.148
same,SARS-CoV-2 infection rate,[2],102% (inactive)
CC/C(=C(/c1ccc(OCCN(C)C)cc1)c1cccc(O)c1)c1ccccc1 [droloxifene] (10 µM),morphology score,[1],0.73
same,SARS-CoV-2 infection rate,[2],24% (active)
O=C(O)CCn1c2c(c3ccccc31)C[C@H](NS(=O)(=O)c1ccc(F)cc1)CC2 [ramatroban] (10 µM),morphology score,[1],-0.0055
same,SARS-CoV-2 infection rate,[2],102% (inactive)
CCN(CC)CCN[C@@H](C(=O)OCCC(C)C)c1ccccc1 [camylofine-chlorhydrate] (10 µM),morphology score,[1],0.18
same,SARS-CoV-2 infection rate,[2],98% (inactive)
CN1C(=O)CC(C)(c2ccccc2)C1=O (stereo not given) [methsuximide] (10 µM),morphology score,[1],0.0784
same,SARS-CoV-2 infection rate,[2],110% (inactive)
O=C(OOC(=O)c1ccccc1)c1ccccc1 [benzoyl-peroxide] (10 µM),morphology score,[1],-0.0426
same,SARS-CoV-2 infection rate,[2],97.5% (inactive)
COc1ccc(CN(C(=O)[C@@H](N)Cc2c(C)cc(C(N)=O)cc2C)[C@@H](C)c2ncc(-c3ccccc3)[nH]2)cc1C(=O)O [eluxadoline] (10 µM),morphology score,[1],0.15
same,SARS-CoV-2 infection rate,[2],117% (inactive)
CC(=O)Nc1cccc2c1c(Sc1ccc(Cl)cc1)c(C)n2CC(=O)O (10 µM),morphology score,[1],0.187
same,SARS-CoV-2 infection rate,[2],97% (inactive)
